# High-throughput results (PubChem BioAssay)
# In the library only some 6.5% were active in any assay of this set; here they are far more common.
# HepG2 viability = qHTS for Inhibitors of TGF-b: Cytotox Counterscreen; HepG2 CAGA-GFP viability, ATP luminescence, 18 h; Potency, µM (top dose mostly 46.1 µM), for the others: at the top dose activity change, negative = cytotoxicity, most hits filed as cytotoxic; 0.76% of 410,000 active; AID 588856, 2011; further: potency means the concentration at half of the fitted maximal effect
#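 CellTiter-Glo luminescence gave cytotoxicity after 18 hours at 37 degrees C. The cells were HepG2 CAGA-GFP in 1% FBS DMEM, stimulated with 500 pg/mL TGF-beta after compound addition. %Activity was normalised to no-cell wells (complete cell-killing) and DMSO (no toxicity), and curves were fitted and classified.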
# Giardia killer = Small Molecules that selectively kill Giardia lamblia: qHTS. Giardia lamblia trophozoite viability. activity change, % at 7.66 µM, hits read low. 0.15% of 340,000 active. AID 540267, 2011; in the data active means activity change below about -80%; inconclusive means between about -30% and that limit;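 further: parasites exposed to compound for two days anaerobically before the ATP read; on the % scale 0 is the no-effect control and ±100 the full control effect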
#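 Killing of trophozoites was scored by loss of ATP luminescence after a 48 hrs anaerobic exposure to compounds at 37 deg C, using 100 cells per well.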
# TGFb SMAD3 inh = qHTS for Inhibitors of TGF-b; HepG2 CAGA-GFP TGF-b/SMAD3 reporter, GFP fluorescence, 18 h; TGF-beta stimulated, 500 pg/mL final; Potency, µM (series often up to 46.1 µM), for the others: at the top dose activity, negative = inhibition, hits mostly inhibitors; 1.2% of 410,000 active; further: potency means the concentration at half of the fitted maximal effect; on the % scale 0 is the no-effect control and ±100 the full control effect; nearly all actives have a fitted effect of over 65% in size
#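 Using HEPG2 CAGA-GFP reporter cells at 1000 cells/well, we pinned test compounds, stimulated with recombinant TGF-beta (500 pg/mL final) and measured total well GFP after 18 h.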
# IL-1B inflam inh = qHTS for Inhibitors of Inflammasome Signaling: IL-1-beta AlphaLISA Primary Screen; THP-1 LPS/ATP IL-1B secretion, AlphaLISA, 16 h; stronger effect = lower value; activity change, % at 57.5 µM; 4.7% of 360,000 active; in the data active means activity change below about -50%; inconclusive means mostly about -30% to -49%; further: on the % scale 0 is the no-effect control and ±100 the full control effect
#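 Secreted IL-1B measured by AlphaLISA bead assay after 16 h compound exposure of THP-1 cells; compounds (final up to 57.5 uM) added 1 h before LPS (250 ng/mL) and ATP (1.25 mM) stimulation; lower signal means less secretion.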
# HT1080 IDH1KD tx = qHTS for induction of synthetic lethality in tumor cells producing 2HG: qHTS for the HT-1080-IDH1KD cell line | HT-1080 IDH1 knockdown viability, ATP luminescence, 48 h | Potency, µM (titrated, usually from 46.1 µM), for inactives: at the top dose activity, negative = toxicity, usual class: cytotoxic | 2% of 360,000 active;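 further: potency means the concentration at half of the fitted maximal effect; 0% = DMSO wells and -100% = cell-free medium wells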
#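 In this qHTS, HT-1080 cells depleted of IDH1 are exposed for 48 h at 37 °C to compound titrations. Toxicity is scored from CellTiter-Glo luminescence, with DMSO as full viability and medium alone as none.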
# HT1080NT lethal = qHTS for induction of synthetic lethality in tumor cells producing 2HG: qHTS for the HT-1080-NT fibrosarcoma cell line. HT-1080-NT fibrosarcoma viability, CellTiter-Glo ATP luminescence, 48 h. Potency, µM (top dose mostly 46.1 µM), inactives show at the highest dose activity, negative = less viability, hits mostly cytotoxic. 1.6% of 360,000 active. AID 686970, 2013;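 further: NT is the 2HG producing partner of a matched IDH1 knockdown line; potency means the concentration at half of the fitted maximal effect; 0% = DMSO-treated cells and -100% = media-only wells without cells; nearly all actives have a fitted effect of over 55% in size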
#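 Toxicity toward the 2HG-producing NT line was scored as %Activity, normalised to DMSO and no-cell wells, from CellTiter-Glo luminescence after 48 hours' treatment.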
# * = called active by the depositor; ? = inconclusive; . = no result shown. Unless noted, the call rests on the fitted dose curve; in most records, active means well fitted curve in the direction sought with a large enough effect; inconclusive means small, poorly fitted or top-dose-only effect, or another doubt; inactive means no such curve, though single readings can be large; an effect the other way counts as inactive or inconclusive.
SMILES,HepG2 viability,Giardia killer,TGFb SMAD3 inh,IL-1B inflam inh,HT1080 IDH1KD tx,HT1080NT lethal
CCC(=O)N1CCc2cc(Br)cc(S(=O)(=O)NCCCN(CC)Cc3ccccc3)c21,-16%,31,-29%,?,-7%,-23%
CCn1nc(C)c2c(-c3ccccc3)cc(=O)n(C(C)C(=O)NCCc3ccc(Cl)cc3)c21 (stereo unspecified),-1%,.,0%,.,.,.
C=CCOc1ccc(/C=C2\SC(N)=NC2=O)cc1OC,-6%,8,6%,-13,2%,-1%
O=C(COC(=O)Cc1cn2ccsc2n1)Nc1nc2ccccc2s1,-9%,6,3%,-5,3%,1%
CCOC(=O)c1cc2c(=O)n3ccccc3nc2n(CCOC)c1=NC(=O)C(C)(C)Oc1ccc(Cl)cc1,6%,.,-8%,.,.,.
CC(C)Cn1c(N)c(C(=O)NCC2CCCO2)c2nc3ccccc3nc21 (stereo unspecified),-38%,-4,?,-80*,?,?
O=C(CN1C(=O)NC2(CCCC2)C1=O)NCc1ccc(Cl)cc1,1%,-22,9%,-51*,-5%,-2%
O=S(=O)(N(Cc1ccccc1)[C@@H](CO)Cc1ccccc1)N(Cc1ccccc1)[C@@H](CO)Cc1ccccc1,2%,43,?,17,-5%,-24%
CC(=O)Nc1ccc(-n2c(=O)c3ccccc3c3ccccc3c2=O)cc1,-23%,14,?,32,?,-7%
Cc1cc(Nc2cccc([N+](=O)[O-])c2)c2cccc(C)c2n1,-31%,-11,-15%,-95*,-28%,?
CC[C@]1(c2ccccc2OC)ON(c2ccccc2C(F)(F)F)C1=O,16µM*,-5,10µM*,0,?,-27%
COc1ccc(Nc2nc(N3CCOCC3)nc(N3CCOCC3)n2)cc1,-9%,-25,5%,-10,-4%,-5%
CC1CCN(S(=O)(=O)c2ccc3nc(Nc4cccc(C(F)(F)F)c4)ccc3c2)CC1,-45%,.,?,.,.,.
O=[N+]([O-])c1cccnc1N1CCC(c2cc(-c3ccc(Cl)cc3)n[nH]2)CC1,36%,9,?,-85*,-18%,-1%
COc1ccc(OC)c(Nc2cc(-c3ccccc3)nc(N)n2)c1,-11%,-6,-3%,-25,1.5µM*,1.5µM*
O=c1cc(-c2ccccc2Cl)oc2c(NS(=O)(=O)c3cc(Cl)cc(Cl)c3O)ccc(O)c12,10µM*,-15,6.3µM*,2,?,3.3µM*
O=C(CC1CCCCC1)NCc1ccccn1,4%,10,1%,1,7%,7%
O=S(=O)(Cc1nnnn1-c1ccc(Br)cc1)c1ccccc1,-37%,.,-7%,-22,0%,-3%
CC(=O)Nc1cc(-c2ccc(N3CCN(C)CC3)cc2)cn2c(-c3cccc(C(C)=O)c3)cnc12,-59%,.,?,-23,-29%,-19%
COc1ccc(CC(N)c2csc(Nc3cc(NCc4ccco4)ncn3)n2)cc1 (stereo unspecified),11µM*,.,?,-51*,?,?
COc1ccc(-c2cc(C(F)F)n3ncc(C(=O)N4CCc5ccccc54)c3n2)cc1,5%,-9,9%,46,2.9µM*,3.3µM*
FC(F)(F)c1cccc(Nc2c3c(nc4ccc(Cl)cc24)CCC3)c1,-75%,.,18µM*,.,.,.
O=C(CCN1C(=O)/C(=C/c2ccc(F)cc2)SC1=S)NCCCn1ccnc1,-2%,-7,21%,20,1%,1%
O=C1C=C(Nc2ccccc2O)c2ccccc2C1=O,2.5µM*,-15,1.8µM*,-90*,?,?
COc1ccccc1N1CCN(C(=O)C2CC2)CC1,0%,-4,-4%,9,16%,17%
